Shown are actives, neighbours in structure and some others; about 7.3% of the full set was active somewhere.
FLuc counter: inhibits or activates purified firefly luciferase, miR-21 counter-screen; hit rate 6.9% among 360,000; P08659; AID 588342; Potency, µM (series often up to 57.5 µM), without a hit: at the top dose activity change, negative = inhibition, hits mostly inhibitors; purified FLuc, Km substrates, luminescence inhibition;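 also: plate controls were vehicle for no effect and reference inhibitor for full effect; nearly all actives have a fitted effect of over 55% in size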
Target sequence (P08659 whole entry, looked up): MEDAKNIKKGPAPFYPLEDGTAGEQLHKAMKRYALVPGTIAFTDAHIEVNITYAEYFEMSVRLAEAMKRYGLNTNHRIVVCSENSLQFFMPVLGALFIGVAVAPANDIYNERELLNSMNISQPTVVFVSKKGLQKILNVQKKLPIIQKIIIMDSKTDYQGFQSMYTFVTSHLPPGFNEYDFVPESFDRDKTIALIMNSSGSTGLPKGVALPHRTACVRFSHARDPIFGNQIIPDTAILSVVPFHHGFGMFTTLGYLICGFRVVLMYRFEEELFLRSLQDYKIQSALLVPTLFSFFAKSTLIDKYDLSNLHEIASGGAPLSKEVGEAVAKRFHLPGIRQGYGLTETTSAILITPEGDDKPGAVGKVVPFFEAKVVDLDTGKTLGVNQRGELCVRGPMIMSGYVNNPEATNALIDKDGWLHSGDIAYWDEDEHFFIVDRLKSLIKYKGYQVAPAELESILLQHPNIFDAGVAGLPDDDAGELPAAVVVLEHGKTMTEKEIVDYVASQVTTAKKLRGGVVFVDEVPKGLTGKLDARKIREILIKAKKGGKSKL
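Purified P. pyralis luciferase, 10 nM final, with Km-level 10 uM D-luciferin and 10 uM ATP in 50 mM Tris acetate pH 7.5, 10 mM Mg acetate, 0.01% Tween-20, 0.05% BSA; 6-point qHTS titration about 60 µM downward; luminescence read.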
p53 reactivation: restores transcriptional activity of mutant p53 | H1299 p53-A138V BP100-luciferase reporter, luminescence, 24 h | Potency, µM (highest dose often 92.2 µM), inactives show at the top dose activity change, positive = activation, usual class: activators | hit rate 0.063% among 320,000; also: % of control where 0% means no effect; nearly all actives have a fitted effect of over 45% in size
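H1299 (p53-null), stable ts p53-A138V + BP100-Luc; 1000 cells/well, Opti-MEM/10% FBS; cpd 4 pt, 1:5; 24 h, 37 deg C, 5% CO2; detection reagent 10 min RT; luminescence.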
SMN2 splice up: increases expression of the SMN2 splice variant | HEK293 SMN2-luciferase splicing reporter, luminescence, 30-36 h | Potency, µM (top dose mostly 46.1 µM), for the others: top-dose activity change, positive = activation, actives largely listed as activators | hit rate 2.8% among 210,000; also: % of control where 0% means no effect; nearly all actives have a fitted effect of over 55% in size
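HEK293 cells carry an SMN2 […]–luciferase reporter in which exon 7 inclusion puts luciferase in frame. Cells were plated 10-12 h before compound addition, then incubated 30-36 h at 37C. ONE-Glo luminescence was read; sodium butyrate at 4.5 mM final served as control.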
Rab9 promoter act: activates the Rab9 promoter; Huh7 Rab9 promoter-luciferase reporter, luminescence, 24 h; Potency, µM (titrated, usually from 9.22 µM), for inactives: top-dose activation, negative = inhibition, actives largely listed as activators; hit rate 2.8% among 320,000; also: % of control where 0% means no effect; nearly all actives have a fitted effect of over 60% in size
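Luminescence read-out: Huh7 cells stably expressing Rab9-luciferase, treated 24 h with compound at 37 °C, then lysed with luciferase reagent for 10 min at ambient before reading.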
NPC1 promoter act: NPC1 promoter activation | hit rate 2.4% among 320,000 | AID 485313 | Huh7 NPC1 promoter luciferase reporter, 24 h | Potency, µM (top dose mostly 9.22 µM), for the others: top-dose activation, hits mostly activators; also: % of control where 0% means no effect; nearly all actives have a fitted effect of over 60% in size
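NPC1 promoter–luciferase Huh7 cells; 24 h compound; luminescence.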
ELG1 genotox: genotoxicity induction in ELG1-luciferase HEK293T cells. HEK293T ELG1-luciferase reporter, luminescence, 16 h. Potency, µM (doses to about 46 µM), without a hit: top-dose activity change, positive = activation, most hits filed as activators. hit rate 1.3% among 330,000; also: % of control where 0% means no effect; nearly all actives have a fitted effect of over 60% in size
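HEK293T cells expressing luciferase-tagged ELG1 were treated with compound or DMSO for 16 hr at 37°C. Luciferase activity was then read after 30 min with ONE-Glo at room temperature; rising signal flags genetic stress.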
The depositor's hits bear a star; u = inconclusive; x = not tested or not shown. Calls follow the shape of the dose curve; as a rule, active = well fitted curve in the direction sought with a large enough effect; inconclusive = small, poorly fitted or top-dose-only effect, or another doubt; inactive = no such curve, though single readings can be large; an effect the other way counts as inactive or inconclusive. Potency is read from the fitted curve at half-maximal effect.

SMILES	FLuc counter	p53 reactivation	SMN2 splice up	Rab9 promoter act	NPC1 promoter act	ELG1 genotox
Cc1ccc(CSc2nnc(CC(=O)Nc3ccc(C)cc3)n2C)cc1	-1%	-1%	-5%	-1%	-3%	1%
CCCCCC(=O)Nc1nc(C)c(-c2csc(Nc3ccc(Cl)cc3)n2)s1	u	-6%	-24%	-9%	0%	0%
Cc1ccc(C(=O)N/C(=C\c2ccccc2)C(=O)OCc2ccccc2)cc1	15µM*	u	20µM*	u	u	u
Cc1ccc(C(=O)CSc2cc(C)[nH]c(=O)n2)cc1	13µM*	28%	x	4µM*	3.2µM*	u
CC1=C(C(=O)Nc2ccc(C(=O)NCCC(C)C)cc2)SCCO1	-3%	0%	x	1%	-3%	2%
Cc1ccc2nc(-c3ccccc3C)oc(=O)c2c1	6µM*	u	x	1%	-2%	0%
CC(C)c1ccc(C2NC(=O)c3n[nH]c(-c4cccs4)c32)cc1 (stereo unspecified)	-16%	x	-24%	x	x	x
Fc1ccc(COc2ccc(C(=S)N3CCCC3)cc2)cc1	21µM*	-4%	x	1.3µM*	2.2µM*	u
CCOc1ccc(CCNC(=O)Cn2nc(C)n3c(cc4occc43)c2=O)cc1OCC	-9%	x	6%	x	x	x
COc1ccc(-n2cnc3cc(NS(=O)(=O)c4ccccc4)ccc32)cc1	u	-1%	28%	0%	3%	3%
CCN(CC)C(=O)CSc1nnc(SCc2ccc(Cl)cc2)s1	19µM*	3%	10%	-7%	1%	-7%
COc1ccc(/C=N/Nc2cc(C)nc(-n3nc(C)cc3C)n2)cc1	17µM*	28%	-114%	-15%	-3%	-10%
O=C(CC1Sc2ncnn2C1=O)Nc1ccc(Br)cc1 (stereo unspecified)	u	-3%	1%	-4%	0%	-18%
c1ccc(CSc2nnc(Cc3ccccc3)o2)cc1	24µM*	3%	u	u	19%	u
CCc1ccc2c(c1)NC(c1ccc(C)cc1)=NC(c1cccs1)=N2	u	x	11%	x	x	x
CCOc1ccc(-c2csc(NC(=O)C3CCCO3)n2)cc1 (stereo unspecified)	15µM*	10%	3%	11%	18%	u
Cc1ccc(C)c(N2CCN(S(=O)(=O)c3c(C(=O)N4CCC(C)CC4)c(C)n(C)c3C)CC2)c1	4%	x	x	x	x	x
CC1Oc2ccccc2C=C1/C=N\NC(=O)c1cccnc1 (stereo unspecified)	17µM*	7%	x	15%	18%	u
Cc1ccc(C)c(Cn2c(=O)n(Cc3ccccc3)c(=O)c3c(C)c(C)sc32)c1	6%	x	-1%	x	x	x
CN(C)C(=O)c1ccc(NC(=O)Cn2nnnc2-c2ccccc2F)cc1	4%	x	-6%	x	x	x
Cn1c(SCCOc2ccccc2Cl)nnc1-c1cccs1	u	17%	-5%	3%	-1%	6%
Cc1cc(N/N=C/c2ccccc2Cl)nc(NCc2ccccc2)n1	7.6µM*	13%	-31%	-5%	-2%	-7%
O=C(Nc1ccccn1)c1ccc2c(=O)n3c(nc2c1)CCCCC3	4.8µM*	13%	x	0.56µM*	1µM*	u
CCCOc1ccc(/C=C2\SC(=S)N(CC3CCCO3)C2=O)cc1 (stereo unspecified)	9.5µM*	26%	-21%	7%	-3%	7%
Cn1c(=NC(=O)c2ccccc2[N+](=O)[O-])sc2cc(S(C)(=O)=O)ccc21	0.54µM*	u	2.2µM*	0.56µM*	0.35µM*	8.2µM*
COc1ccc(S(=O)(=O)NCc2cccn2Cc2cc(C)ccc2C)cc1OC	2%	x	x	x	x	x
FC(F)(F)c1ccccc1-n1c(-c2cnccn2)n[nH]c1=S	17µM*	2%	x	11%	11%	u

Screening data (PubChem)
